In all, about 39,000 sequences were measured (“fluorescence intensity (a.u.)”: median about 4,300, highest 2% from about 39,000 on). The entries come from a sample that favours the highest values as a whole.

For 42 sequences, binding signal results are on record in article PMC7819943, “Rice protein-binding microarrays: a tool to detect cis-acting elements near promoter regions in rice”.

The experiment concerns the target T1, OsSMF1 (Oryza sativa, UniProt Q6ZLB0 1-436).
T1 sequence: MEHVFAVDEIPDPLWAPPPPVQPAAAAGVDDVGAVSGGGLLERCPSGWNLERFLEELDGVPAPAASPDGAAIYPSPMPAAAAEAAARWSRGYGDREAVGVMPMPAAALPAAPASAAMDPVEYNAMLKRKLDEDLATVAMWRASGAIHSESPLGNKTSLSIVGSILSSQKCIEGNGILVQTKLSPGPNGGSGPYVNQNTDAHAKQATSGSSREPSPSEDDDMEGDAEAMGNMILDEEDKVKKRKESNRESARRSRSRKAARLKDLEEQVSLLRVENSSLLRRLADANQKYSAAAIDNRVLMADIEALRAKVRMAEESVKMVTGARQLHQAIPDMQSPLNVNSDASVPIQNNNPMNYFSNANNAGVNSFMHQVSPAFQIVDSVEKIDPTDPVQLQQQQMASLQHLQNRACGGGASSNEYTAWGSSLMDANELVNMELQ
Description: protein-binding microarray (RPBM); PBS, 2% BSA, 51.3 ng/ul salmon testes DNA, 50 uM zinc acetate, 200 nM TF, 25 C, 1 h; high values mean tight binding. The settings on record: protein: recombinant; tags: N-terminal polyhistidine and DsRed monomer fusion (pET32a); chain copies: 2; label: CyDye5-dUTP incorporated in the synthesized complementary strand; 3' TTTTT single-stranded linker to array surface; dsDNA, one strand shown. The method in brief: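 Using Ni–NTA, transcription factors fused N-terminally to polyhistidine and DsRed were purified after expression in E. coli BL21-CodonPlus. These were incubated at 200 nM with a blocked, double-stranded custom Agilent array for 1 h at 25 °C in a buffer containing 50 µM zinc acetate, and the array was washed. The binding signal is per-feature fluorescence intensity (arbitrary units) on an Axon 4000B scanner.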
Consider “CAGTGACTCCTCTCCTACGTAGGCGCCACGTCAGCAAAACCGGAGTCACCTAGTGCAG”, for which the binding signal is 20900 fluorescence intensity (a.u.).

For the sequence “GAGACCGTTCTGAATTTCTGAGACTGATACATATTTGATGCGGAGTCACCTAGTGCAG”, the binding signal was 40300 fluorescence intensity (a.u.).

For “ATCCATAACTATGTAACGTCATAGCCACCCAGCCTCGCTTCGGAGTCACCTAGTGCAG”, the binding signal was 5580 fluorescence intensity (a.u.).

Regarding “TCGAAGAAGCCCTTTATTTCTCTTTTCGATACTCACACAACGGAGTCACCTAGTGCAG”, the binding signal was 3260 fluorescence intensity (a.u.).

Turning to “TTGTCGTCCACGCCGCCATCTCCTTGGTCATCCGCAACAACGGAGTCACCTAGTGCAG”, the binding signal was 3430 fluorescence intensity (a.u.).

Consider “AATATTCTCTGTCTCGGTGTGGTGTCTCTCCTCTGACGGCCGGAGTCACCTAGTGCAG”, for which the binding signal was 4810 fluorescence intensity (a.u.).

In the case of “CTGAGCTGCCACCTCCGCCGCCGCCAGCATGATGGCCTTGCGGAGTCACCTAGTGCAG”, the binding signal is 42500 fluorescence intensity (a.u.).

Consider “AGCCTTGTCATGTAAACCTATCCTTTTGAGACACGTGCGTCGGAGTCACCTAGTGCAG”, for which the binding signal is 5780 fluorescence intensity (a.u.).

Turning to “GCCCATGTACGATGACGTGTACCCTATTGTCTTCTACTAGCGGAGTCACCTAGTGCAG”, the binding signal is 21600 fluorescence intensity (a.u.).

For “TCAATAATGTGTGCGTGACCTGGGCAAGTGGCGGTAGCAACGGAGTCACCTAGTGCAG”, the binding signal was 3540 fluorescence intensity (a.u.).

For the sequence “CCAACGTCGTACATCCCTCCACGTCATCGATCCGCGCCGCCGGAGTCACCTAGTGCAG”, the binding signal was 35200 fluorescence intensity (a.u.).

In the case of “GGCGGAGAGGGTATGGACAACAGCGCCGAGGTGGCGTGGCCGGAGTCACCTAGTGCAG”, the binding signal is 5480 fluorescence intensity (a.u.).

For “ATAGCCCGTCCTCTTCATGGACCACGGTGTACAGCTTGCTCGGAGTCACCTAGTGCAG”, the binding signal was 3980 fluorescence intensity (a.u.).

With “ATTCGTTATACTAGGTGACATCTCATCTAATATTTGTTTACGGAGTCACCTAGTGCAG”, the binding signal is 4270 fluorescence intensity (a.u.).

As for “TAGGCAAATTACATGGCATGTGCCACGTCGTTGTTGCACCCGGAGTCACCTAGTGCAG”, the binding signal is 16500 fluorescence intensity (a.u.).

Regarding “CCAAACCCCACGCACGCCGCGTCGCCGCCTCCTCCTCTCCCGGAGTCACCTAGTGCAG”, the binding signal is 3670 fluorescence intensity (a.u.).

For the sequence “CGGTGATCCCATACTTGGCACGTACACGTGCCCTCTTGATCGGAGTCACCTAGTGCAG”, the binding signal was 6030 fluorescence intensity (a.u.).

Take “CACTGTCCATCCATGGTGGTGGTCAGACAACCCCAGCACACGGAGTCACCTAGTGCAG”: the binding signal was 3990 fluorescence intensity (a.u.).

Turning to “TAAAACAAGTCATAATAAAATAAATAGTAATTAAAATTCTCGGAGTCACCTAGTGCAG”, the binding signal was 29200 fluorescence intensity (a.u.).

“CCGGGAAATTCTTGTGTTGTTGTGTTGGTCTTGAGCAATTCGGAGTCACCTAGTGCAG”: the binding signal was 3630 fluorescence intensity (a.u.).

Regarding “CAACCTTTATCTGAAGTGGCAGGCACGTGGATTAGCAATACGGAGTCACCTAGTGCAG”, the binding signal was 5790 fluorescence intensity (a.u.).

Turning to “ACGTTTACTCCCAGTACACACAAGACACTACTAGCTTAGACGGAGTCACCTAGTGCAG”, the binding signal was 3420 fluorescence intensity (a.u.).

“TCTTACAGCGCGCGTGTTCGTTCGAACGATTCTCTTCTTCCGGAGTCACCTAGTGCAG”: the binding signal was 51900 fluorescence intensity (a.u.).

For “TGGATATGCATGCGTACGTACGTAGCTTACCTATAGCTAGCGGAGTCACCTAGTGCAG”, the binding signal was 3500 fluorescence intensity (a.u.).

“TCCTCTTCTCCTCCGCCGCATCAGCAATCTCTCTTTCTACCGGAGTCACCTAGTGCAG”: the binding signal was 4100 fluorescence intensity (a.u.).

Consider “TAGAGGCAAGCACGACCAATGAGGACATAGGGAATGGTTCCGGAGTCACCTAGTGCAG”, for which the binding signal is 9700 fluorescence intensity (a.u.).

For “GTGCGTTGTGTGGTTGGTTGGTCAGTGTCTGGGTGGTCACCGGAGTCACCTAGTGCAG”, the binding signal is 26000 fluorescence intensity (a.u.).

Turning to “CTACATCAGCTATATCTATTGTTGCTCTTACACTAAATTACGGAGTCACCTAGTGCAG”, the binding signal is 23700 fluorescence intensity (a.u.).

As to “GGTAGTCTGAAGCCTGTTGGTTATCCTCCTGGGAGTGTTGCGGAGTCACCTAGTGCAG”, the binding signal was 3220 fluorescence intensity (a.u.).

Consider “AAAAGATTCGTCTCGCAATTTACACGTAACCTGTGTAATTCGGAGTCACCTAGTGCAG”, for which the binding signal was 7350 fluorescence intensity (a.u.).

On to “ATGCATGGTATGTCACGTTGTGACTTGCCTACACTAAAGCCGGAGTCACCTAGTGCAG”, for which the binding signal was 4520 fluorescence intensity (a.u.).

Take “ATGCTATATAAATGCCACGTTGTGCGAAGACCAAGTCAACCGGAGTCACCTAGTGCAG”: the binding signal was 3510 fluorescence intensity (a.u.).

“TCGCCAACTCGCGCCCAATCCCGGCTTGACACGTCACCCCCGGAGTCACCTAGTGCAG”: the binding signal is 42000 fluorescence intensity (a.u.).

With “AATAAGTAGTTGGTGATACGTGTTAGCCACGAGGCATATACGGAGTCACCTAGTGCAG”, the binding signal is 4020 fluorescence intensity (a.u.).

Turning to “TCACGAACTGTGTACCGGATGCCACGTCACACAGTTGTCTCGGAGTCACCTAGTGCAG”, the binding signal was 41200 fluorescence intensity (a.u.).

Turning to “CACTCCGGCGTGACGGAGCCCTTCCCCGATGTGATGCCTACGGAGTCACCTAGTGCAG”, the binding signal is 32600 fluorescence intensity (a.u.).

With “GGCGCCGTGCCGTAATCCATCTCCTCCGTCGTCCAACCTCCGGAGTCACCTAGTGCAG”, the binding signal was 44900 fluorescence intensity (a.u.).

Take “CATGCCAGGTCAGTCGGCATCCATGAAGACTGCACTGCACCGGAGTCACCTAGTGCAG”: the binding signal was 42600 fluorescence intensity (a.u.).

With “GCCAACGAGGTCGCGTTCGACAAGGTGAAGGACGCCGGCGCGGAGTCACCTAGTGCAG”, the binding signal was 39600 fluorescence intensity (a.u.).

For the sequence “GCTTATCGATAAACTCAGTGTATTTGCATTCAAATTTTGACGGAGTCACCTAGTGCAG”, the binding signal was 3660 fluorescence intensity (a.u.).

As for “AATTCTAGGTCCAGCACTGTGCTTACCTGTATAGAAGCCTCGGAGTCACCTAGTGCAG”, the binding signal is 3200 fluorescence intensity (a.u.).

In the case of “GGAGTATCCATGCCAGCTAAGCGAGTTGTACAAGGCAAGCCGGAGTCACCTAGTGCAG”, the binding signal was 5690 fluorescence intensity (a.u.).
